According to publication PMC4336329 (PLoS ONE, 2015):
About 14,000 (4.5%) of roughly 310,000 compounds showed an effect of 50% or more. Effects have a minus sign here. The full list was thinned out, with strong results kept by preference.

Biological target: human ether-à-go-go-related gene (hERG) potassium channel (human, UniProt Q12809)
Experiment: primary screen, population patch clamp on CHO cells stably expressing hERG; higher = less effect of the substance
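Note: peak tail current of the secondary pulse compared with the same well before compound.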

Sequence of human ether-à-go-go-related gene (hERG) potassium channel (Q12809 whole entry, looked up): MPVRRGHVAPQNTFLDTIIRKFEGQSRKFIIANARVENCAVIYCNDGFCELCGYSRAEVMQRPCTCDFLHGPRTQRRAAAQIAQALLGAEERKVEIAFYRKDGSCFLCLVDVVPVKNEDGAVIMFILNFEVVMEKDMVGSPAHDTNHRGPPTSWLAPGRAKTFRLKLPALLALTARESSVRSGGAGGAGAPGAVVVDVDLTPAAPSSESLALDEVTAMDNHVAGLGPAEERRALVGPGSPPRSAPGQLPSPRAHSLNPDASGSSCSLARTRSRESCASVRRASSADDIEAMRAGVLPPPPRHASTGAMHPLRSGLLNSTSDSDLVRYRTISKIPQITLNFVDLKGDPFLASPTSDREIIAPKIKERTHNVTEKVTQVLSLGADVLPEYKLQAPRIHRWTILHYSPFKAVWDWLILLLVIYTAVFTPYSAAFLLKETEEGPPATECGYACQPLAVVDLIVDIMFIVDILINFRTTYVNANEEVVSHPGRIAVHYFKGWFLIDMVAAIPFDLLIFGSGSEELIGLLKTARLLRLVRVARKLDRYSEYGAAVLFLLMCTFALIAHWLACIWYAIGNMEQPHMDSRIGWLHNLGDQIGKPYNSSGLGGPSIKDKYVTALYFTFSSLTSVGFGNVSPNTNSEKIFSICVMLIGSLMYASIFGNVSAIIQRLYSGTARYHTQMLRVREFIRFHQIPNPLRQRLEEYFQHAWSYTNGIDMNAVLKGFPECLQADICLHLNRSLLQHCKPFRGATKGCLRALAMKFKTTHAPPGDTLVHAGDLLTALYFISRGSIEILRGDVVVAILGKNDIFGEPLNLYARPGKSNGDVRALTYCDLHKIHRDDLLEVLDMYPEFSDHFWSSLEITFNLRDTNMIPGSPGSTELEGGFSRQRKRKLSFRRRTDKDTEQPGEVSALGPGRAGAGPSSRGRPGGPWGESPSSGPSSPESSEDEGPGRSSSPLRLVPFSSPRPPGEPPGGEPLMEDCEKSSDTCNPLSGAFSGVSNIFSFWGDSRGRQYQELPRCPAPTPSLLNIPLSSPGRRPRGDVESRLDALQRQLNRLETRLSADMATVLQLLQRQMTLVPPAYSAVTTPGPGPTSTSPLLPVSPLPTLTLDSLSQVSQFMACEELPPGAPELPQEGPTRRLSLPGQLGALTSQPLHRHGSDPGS

| Structure (SMILES) | hERG current change (%, negative = inhibition) at 10uM |
| --- | --- |
| COc1ccc(-c2cc(C(=O)Nc3cccnc3Cl)no2)cc1OC | 16.6% |
| Cc1ccc(NC(=O)CSc2nc3ccccc3c(=O)n2CC2CCCO2)cc1 (stereo not drawn) | 0.693% |
| COc1cccc(C(=O)CN2CCN(S(=O)(=O)c3cccc([N+](=O)[O-])c3)CC2)c1 | -9.29% |
| Cn1c(N2CCC(C(N)=O)CC2)nc2c1c(=O)n(Cc1ccc(Br)cc1)c(=O)n2C | -57.3% |
| CC(C(=O)NCc1ccccc1)N1CCN(c2ccc(F)cc2)CC1 (stereo not drawn) | -18.9% |
| Cc1ccccc1Nc1c(-c2ccc(N3CCOCC3)cc2)nc2cnccn12 | -1.1% |
| Cc1ccc(C)c(Cn2nnc3c(=O)[nH]c(C4CCCN(C(=O)c5cccs5)C4)nc32)c1 (stereo not drawn) | 0.859% |
| O=C(/C=C/c1ccco1)N1CCN(S(=O)(=O)c2cccs2)CC1 | -7.4% |
| COC(=O)c1ccc([C@H]2CC(=O)O2)cc1 | 1.35% |
| CCCCCCn1c(SCCOC)nc2c1c(=O)[nH]c(=O)n2C | -59.8% |
| CC1CCc2c(sc(NC(=O)CN3CCN(C(=O)c4ccco4)CC3)c2C#N)C1 (stereo not drawn) | -41.5% |
| Cc1ccc(Cn2nnnc2CN2CCC(NC(=O)C(C)(C)C)CC2)cc1.Cl | 0.395% |
| S=C(Nc1ccccn1)NC1CCCC1 | -17.6% |
| C[C@]1(C(=O)NCCCNc2ncc(C(F)(F)F)cc2Cl)C=C[C@@H](Cc2ccccc2)N1C(=O)c1ccccc1 | 7.01% |
| O=C(NNc1nc2c(F)cc(F)cc2s1)c1ccccc1 | 8.87% |
| N#CC1=C(N)Oc2n[nH]c(-c3cccs3)c2C1C1CCCCC1 (stereo not drawn) | 8.73% |
| Cc1cc(C)cc(NC(=O)CCN2CCCC2)c1 | -15.8% |
| O=C(CSc1ccc(-c2nc3ccccc3[nH]2)cn1)N1CCN(C(=O)c2ccco2)CC1 | -68.4% |
| Cc1ccc(NC(=O)CSc2nc3ccccc3c(=O)n2CCCC(=O)N2CCCC2)cc1 | -44.5% |
| Cc1ccc2nc(SCC(=O)N3CCN(C(=O)c4ccco4)CC3)[nH]c2c1 | -35.3% |
| CC(=O)N1CCN(c2ccc(NC(=O)c3ccc([N+](=O)[O-])cc3)cc2)CC1 | 1.37% |
| C[C@@]12CCC=C[C@H]1[C@H](c1ccoc1)N(Cc1ccccc1)C2=O | -8.15% |
| O=C(Nc1c2c(nn1-c1cccc(Cl)c1)CS(=O)(=O)C2)c1ccco1 | -37.9% |

| Structure (SMILES) | hERG current change (%, negative = inhibition) at 10uM |
| --- | --- |
| Cc1cc(C)nc(NS(=O)(=O)c2ccc(NC(=O)COc3ccccc3F)cc2)n1 | 4.9% |
| CC(C)C[C@H](NC(=O)N1CC(=O)Nc2ccccc21)C(=O)N[C@@H](Cc1ccccc1)C(=O)O | 13.2% |
| CCN(CC(=O)Nc1cc(Cl)ccc1-n1cncn1)Cc1nc2ccccc2c(=O)[nH]1 | -60.3% |
| COc1cc(OC)cc(C(=O)NCC2CCCN(C(=O)c3oc(C)cc3C)C2)c1 (stereo not drawn) | -18.5% |
| Cc1ccc(C)c(N(CC(=O)NC(C)(C)C)C(=O)CCC(=O)Nc2nccs2)c1 | 2.56% |
| COc1ccccc1CNC(=O)c1oc2ccc(S(=O)(=O)N3CCCC3)cc2c1C | -4.46% |
| O=C(CSc1ncnc2c1cnn2-c1cccc(Cl)c1)NCC1CCCO1 (stereo not drawn) | 7.88% |
| COc1ccc(CCn2c(=S)[nH]c3ccc(N4CCOCC4)cc3c2=O)cc1OC | 10.2% |
| COc1ccc(N2CCN(C(=O)CCSCc3ccccc3F)CC2)cc1 | -28.1% |
| CCN1CC(CN(C)Cc2nc(-c3ccc(Cl)cc3)no2)CC1=O (stereo not drawn) | -59.1% |
| CN1CCN(c2ccccc2NC(=O)Cc2ccc(Cl)cc2)CC1 | -73.4% |
| Cc1[nH]n(-c2ccccc2)c(=O)c1/C=N/N1C(=O)c2cccc3cccc(c23)C1=O | 3.73% |
| O=C(c1ccc(Cl)c(S(=O)(=O)N2CCCCCC2)c1)N1CCCCC1 | -20.7% |
| Cc1cc(C)n2nc(C(=O)OC(C)C(=O)c3ccccc3)nc2n1 (stereo not drawn) | 17.9% |
| CCC(C)(C)n1nnnc1C(c1cccnc1)N1CCCC(C)C1 (stereo not drawn) | 3.14% |
| Cc1ccc(CNc2ccc3c(c2)OCO3)cc1 | -4.29% |
| COc1cc2cc(C(=O)N3CCOCC3)cc(-c3ccc(C)cc3)c2cc1OC | -8.61% |
| Cc1cc(C)n(CC(O)CN(c2ccccc2)S(=O)(=O)c2ccc3ccccc3c2)n1 (stereo not drawn) | -6.13% |
| COc1ccc(CNC(=O)COc2ccc(S(=O)(=O)N3CCCCC3)cc2)cc1 | 6.5% |
| Cc1ccc(-c2nnc(SCC(=O)Nc3nccs3)n2N)cc1 | -10.4% |
| Cc1ccccc1NC(=O)Nc1ccc2c(c1)CCC2 | 24.4% |
| O=C(CN1CCN(C(=O)c2cccc(-n3cnnn3)c2)CC1)Nc1ccccc1Cl | -90.3% |
| COc1ccccc1N1CC(C(=O)OCc2nc(N)nc(Nc3ccccc3)n2)CC1=O (stereo not drawn) | -15.8% |

| Structure (SMILES) | hERG current change (%, negative = inhibition) at 10uM |
| --- | --- |
| Cc1nc2sc3c(c2c2nnc(SCC(=O)NCc4ccco4)n12)CCCC3 | -28.2% |
| CCOc1ccc(NC(=O)CSc2nccn2Cc2ccco2)cc1 | -19.5% |
| O=C(Nc1cccnc1)c1ccccc1NS(=O)(=O)c1ccc(F)cc1 | -11.5% |
| c1ccc(-c2csc3nnc(SCc4ccc5c(c4)OCO5)n23)cc1 | -71.4% |
| CCCNC(=O)NCc1ccc(N2CCCC2=O)cc1 | 8.43% |
| CCC1CCCCN1CC(=O)Nc1ccc2c(c1)OCCO2 (stereo not drawn) | 10.6% |
| CN(C(=O)c1cccc(Cl)c1)C1CCCN(Cc2ccccc2F)C1 (stereo not drawn) | 0.373% |
| Cc1cccc2cc(CN(CCCO)C(=O)Nc3cccc(Cl)c3)c(=O)[nH]c12 | -28.4% |
| CCOC(=O)N1CCN(C(=O)COC(=O)C2CCN(S(=O)(=O)c3c(C)c(C)cc(C)c3C)CC2)CC1 | -51.9% |
| O=C(c1ccc(CNS(=O)(=O)c2ccccc2)cc1)N1CCN(c2ccccn2)CC1 | -28.5% |
| O=C1CC(C(=O)NC2CCCCC2)C2(CCCCC2)O1 (stereo not drawn) | -1.23% |
| Cn1c(SCC(=O)O)nnc1-c1cccc(NC(=O)c2cccc3ccccc23)c1 | 7.15% |
| N#C/C=C(/N)N1CCN(c2ccc(Cl)c(Cl)c2)CC1 | -73.9% |
| CCOc1ccc(OCc2cccc(C(=O)N3CCCC3)c2)cc1 | -11.6% |
| O=C(COC(=O)C1CCN(c2ccc(C(F)(F)F)cn2)CC1)Nc1ccc(F)cc1[N+](=O)[O-] | 13% |
| O=C(COc1ccc2ccc(=O)oc2c1)NC1CCCC1 | 13.4% |
| CCCCCc1nc2c(c3c1CCCC3)CCCC2 | -71.7% |
| CCOc1ccc(NS(=O)(=O)c2ccc(C(=O)N3CCC3)cc2)cc1 | -4.09% |
| Cc1ccc(NC(=O)CSc2nc3ccccc3c(=O)n2CCCC(=O)NCCCN2CCOCC2)cc1C | -69.1% |
| CC(c1ccco1)N(C(=O)COc1ccc(Cl)cc1)c1ccccn1 (stereo not drawn) | -12.7% |
| CC1CCCN(C(=O)CN2CCC(c3nc4ccc(Cl)cc4[nH]3)CC2)C1 (stereo not drawn) | -67.8% |
| COc1ccc(Nc2cc(C)nc3nc(C)nn23)cc1Cl | -55.5% |
| COc1ccc(/C=C/C(=O)c2ccc3c4c(cccc24)CC3)cc1OC | 20.8% |

| Structure (SMILES) | hERG current change (%, negative = inhibition) at 10uM |
| --- | --- |
| COCC(=O)N1CCC(Oc2ccc(C(=O)N3CCCCCC3)cc2)CC1 | 12.1% |
| COc1ccc(-n2c3c(cc(C#N)c2=O)C(=O)CCC3)cc1 | 29.1% |
| COc1cc(CNCCCN2CCOCC2)cc(Br)c1OCc1ccc(Cl)cc1.Cl | -35.5% |
| COCCn1c(COc2ccc(OC)cc2)nc2ccccc21 | -14.3% |
| CCCCC(=O)Nc1cc(OCC)c(NC(=O)c2ccccc2[N+](=O)[O-])cc1OCC | -4.27% |
| CCn1c(N2CCN(C(=O)NC3CCCCC3)CC2)nc2ccccc21 | -32.5% |
| O=C(NCC1CCCCC1)c1cccc(Br)c1 | -3.31% |
| COc1ccc2sc(N(CCCN(C)C)C(=O)c3nc4ccccc4s3)nc2c1.Cl | -5.36% |
| N#CCN1CCN(CC(=O)Nc2ccc(OCc3ccccc3)cc2)CC1 | -4.27% |
| COc1ccccc1C(=O)NCCSCc1c(F)cccc1Cl | -15.4% |
| CS(=O)(=O)NC1c2cccc3cccc(c23)C1Sc1nncn1/N=C/c1ccco1 (stereo not drawn) | -21.1% |
| O=C(COc1ccc2ccc(=O)oc2c1)NC1CCN(Cc2ccccc2)CC1 | -55.2% |
| Br.CCN(CC)CCn1c(=N)n(CC(=O)c2ccc(C)cc2)c2ccccc21 | -40.8% |
| Cc1ccccc1C(=O)Nc1ccccc1N1CCN(C(=O)c2ccccc2)CC1 | -74% |
| COC(=O)N/N=C\c1ccc(-c2cc(Cl)c(Cl)cc2Cl)o1 | -1.58% |
| COc1ccc(CN(C#N)c2nc(C)cc(C)n2)cc1 | 14.1% |
| O=S(=O)(c1ccccc1)c1nc(-c2ccccc2)oc1NCCCN1CCOCC1 | -43.9% |
| COc1ccc(NC(=O)Nc2nc3c(s2)CCCC3)cc1 | -26.8% |
| CN1CCN(C(=O)OC2c3nccnc3C(=O)N2c2ccc(Cl)cn2)CC1 (stereo not drawn) | 13.9% |
| Cc1nn(-c2ccccc2)c2nc(-c3ccccc3)cc(C(=O)N3CCOCC3)c12 | -25.9% |
| O=[N+]([O-])c1ccc(OCC(O)CN2CCN(c3ccccc3F)CC2)cc1 (stereo not drawn) | -75.3% |
